The text below walks through data of PubChem BioAssay (Tox21).

Records with an inconclusive call do not appear. A call without a number means that no potency is given here. The source made the active and inactive calls. Calls come from the whole dose curve.

This test is described as follows: qHTS assay to identify small molecule agonists of H2AX - cell viability counter screen (AID 1224847). Note: top concentration of the series differs between compounds; nearly all actives have a fitted effect of over 30% in size. As to conditions: CHO-K1 viability, CellTiter-Glo luminescence, 3 h; series mostly up to 154 µM. The text has this:
National Center for Advancing Translational Sciences [NCATS]
NIH Chemical Genomics Center [NCGC]
U.S. Environmental Protection Agency [EPA]
National Institutes of Environmental Health Sciences [NIEHS]
National Toxicology Program [NTP]
U.S. Food and Drug Administration [FDA]
HTRF phospho-H2AX (Ser139) assay (Cisbio Bioassays, US) enables the quantitative detection of the histone variant H2AX when phosphorylated on serine 139. When double-stranded DNA breaks, either by ionizing radiation or endogenous physiological processes, H2AX becomes phosphorylated at Ser139. This phospho-Ser139 serves as a sensitive biomarker for the detection of such breaks, localizing the site of DNA repair. So, HTRF phospho-H2AX Ser139 is a pertinent assay to study genome stability, the cell cycle, DNA repair, and it serves as a biomarker for cancer, and to understand aging. Wild type CHO-K1 cells were used to identify the inducers of Phospho-H2AX Ser 139 from the Tox21 compound collections. Also cytotoxicity of the Tox21 10K compound library against the CHO-K1 cell line was tested by measuring the cell viability using CellTiter-Glo assay (Promega, Madison, WI).
Tox21 Assay Protocol Summary:
The CHO-K1 cells suspended in culture medium containing 10% FBS were dispensed at 1000 cells/ 3 ul/well in 1536-well white wall/solid bottom plates (Greiner Bio-One North America, NC) using a Multidrop Combi (Thermo Fisher Scientific Inc., Waltham, MA). After the assay plates were incubated at 37C overnight, 23 nl of compounds at 15 concentrations (from 5-48 columns) or positive control (from 1 to 4 columns) were transferred to the assay plates using a Pintool station (Wako, San Diego, CA) into each well resulting in a final DMSO concentration of 0.76%. After 3hr incubation at 37C, 3 uL/well CellTiter-Glo luminescent cell viability reagent (Promega Corporation, Madison, WI) was added using a Flying Reagent Dispenser (FRD) (Aurora Discovery, CA). After incubation at room temperature for 30 min, the luminescence intensity was read using a ViewLux plate reader (PerkinElmer, Waltham, MA).
`CCCN(C1CCN(C(=O)C2CCNCC2)CC1)[C@@H]1CCc2ccc(OC)cc2C1`: the Potency result is “inactive”.
On the same count and under the same terms, the result for `Nc1ncnc2c1ncn2[C@@H]1O[C@H](CO)[C@@H](O)[C@H]1O` reads “inactive”.
Regarding `O=Cc1ccc(Cl)c([N+](=O)[O-])c1`, the Potency result is “inactive”.
The same measure, in the same setting: the result for `O=c1[nH][nH]c2ccccc12` reads “inactive”; that for `O=C1C=CCCC1`, “inactive”.
In the case of `C=C[Si]1(C)O[Si](C)(C=C)O[Si](C)(C=C)O[Si](C)(C=C)O1` (stereo not given), the Potency entry is “inactive”.
On the same count and under the same terms, the entry for `CC(=O)Nc1cccc(N)c1` is “inactive”; for `C[C@H](N)C(=O)N[C@@H](C)C(=O)NC1[C@H]2CN(c3nc4c(cc3F)c(=O)c(C(=O)O)cn4-c3ccc(F)cc3F)C[C@@H]12` (stereo not given in full) it is “inactive”; for `O=C(O)c1ccc(O)c(O)c1` it is “inactive”.
On to `O=C1c2ccccc2C(=O)c2c1ccc(O)c2O`, for which the Potency result was “inactive”.
In the case of `CCCC(=O)OCCC(C)C`, the Potency entry was “inactive”.
On the same count and under the same terms, the result for `CCOc1ccc2c(c1)C(C)CC(C)(C)N2` (stereo not given) reads “inactive”; that for `CC1=C(C)C(=O)C(C(CCCCCC(=O)O)c2ccccc2)=C(C)C1=O` (stereo not given), “inactive”.
As for `O=[N+]([O-])c1ccc(Cl)cc1Cl`, the Potency entry was “inactive”.
As for `CC(C)=CCC/C(C)=C/C=N/O`, the Potency result was “inactive”.
As to `CC(C)Oc1ccccc1O`, the Potency result is “inactive”.
In the case of `CCCc1ccc(OC)cc1`, the Potency entry is “inactive”.
Same read-out and setting: the result for `Cc1ccc(NC(=O)c2ccc(CN3CCN(C)CC3)cc2)cc1Nc1nccc(-c2cccnc2)n1` reads “inactive”; that for `CCOC(C)OCC`, “inactive”.
As to `Cc1cccc(C)c1NC(=O)CN1CCCC1`, the Potency result is “inactive”.
Still for that read-out and setting: the entry for `CCC(CC)C(=O)O` is “inactive”; for `COc1ccc(/C=C/S(=O)(=O)NC(=O)c2ccc(C)cc2Cl)cc1` it is “inactive”; for `C/C=C1\[C@H]2C=C(C)C[C@]1(N)c1ccc(=O)[nH]c1C2` it is “inactive”.
Same read-out and setting: the entry for `Nc1ccc(F)cc1F` is “inactive”; for `O=C(O)c1cc(C(=O)O)c(C(=O)O)cc1C(=O)O` it is “inactive”.
For the compound `COC=O`, the activity change, negative = cytotoxicity is -3.81% [at 14 µM] (inactive).
For `S=c1[nH][nH]c(=S)s1`, the Potency result is “inactive”.
On the same count and under the same terms, the result for `CC(=O)Nc1ccccc1O` reads “inactive”; that for `CC(C)(C(=O)O)c1ccc(C(O)CCCN2CCC(C(O)(c3ccccc3)c3ccccc3)CC2)cc1` (stereo not given), “inactive”; that for `C1CCN(CN2CCCCC2)CC1`, “inactive”.
Consider `OCCCO`, for which the Potency result is “inactive”.
Regarding `CC/C=C\CCO`, the Potency entry is “inactive”.
The same measure, in the same setting: the result for `CCOc1ccccc1O` reads “inactive”; that for `C=CC(O)CCCCC` (stereo not given), “inactive”.
On the same count and under the same terms, the result for `CC(=O)S[C@H](C(=O)N[C@H]1Cc2ccccc2[C@H]2CCC[C@@H](C(=O)O)N2C1=O)C(C)C` reads “inactive”; that for `CCCCCCCCCCCCSCCOCCO`, “inactive”.
For the compound `CCC(C(=O)O)c1ccc(N2Cc3ccccc3C2=O)cc1` (stereo not given), the Potency entry is “inactive”.
On to `Nc1ccc(-c2ccc(F)cc2)cc1`, for which the Potency entry is “inactive”.
On to `CC(=O)Nc1ccn(C2COC(COC(=O)c3ccccc3)O2)c(=O)n1` (stereo not given), for which the Potency result was “inactive”.
Still for that read-out and setting: the entry for `CC1(C)[C@@H]2CC[C@]3(C2)[C@@H]1C(=O)CCC3(C)C` is “inactive”.
